The source of these data is PubChem BioAssay (NCI).

Some test systems named below: HCT-15 colon; HT29 colon; SNB-19 CNS; U251 CNS; PC-3 prostate; SK-MEL-5 melanoma; UACC-62 melanoma; LOX IMVI melanoma; SK-MEL-28 melanoma; SK-MEL-2 melanoma; EKVX NSCLC; SN12C renal; UO-31 renal; TK-10 renal; ACHN renal; CAKI-1 renal; CCRF-CEM leukemia; MOLT-4 leukemia; SNB-75 CNS; A498 renal.
Common to all, as to assay: NCI-60 one-dose screen, 48 h (100 = growth as untreated, 0 = no growth, -100 = all killed)
What all share (conditions): 10 µM unless noted

Compounds without any hit were thinned out: in the full panel of roughly 83,000, 20% have a hit.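 Single-concentration screen, 48 h exposure, 96-well plates. Endpoint: percent growth. Below 10 = active.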 Unmarked numbers belong to inactive results. Active and inactive are the calls of the source.

For the compound `Nc1nc(Nc2ccccc2SSc2ccccc2Nc2nc(N)nc(-c3ccc(I)cc3)n2)nc(-c2ccc(I)cc2)n1`, the growth was 36.4% with HCT-15 colon; 97.8% in the assay on HT29 colon; 37.4% with SNB-19 CNS; 34.5% in the assay with U251 CNS; 19.1% in the assay on PC-3 prostate; 81.4% in the assay on SK-MEL-5 melanoma. The growth in the assay on UACC-62 melanoma is 81.6%; with LOX IMVI melanoma, -0.613% (active); in the assay on SK-MEL-28 melanoma, 94.7%; with SK-MEL-2 melanoma it was 103%; with EKVX NSCLC, 52.2%; in the assay with SN12C renal it was 23.4%. Further, the growth with UO-31 renal is -92.2% (active); in the assay on TK-10 renal it was 104%; in the assay with ACHN renal, 19.2%; in the assay with CAKI-1 renal, 59.7%; in the assay on CCRF-CEM leukemia it was 50.3%; in the assay on MOLT-4 leukemia, 71.7%.
On to `Nc1nc(Nc2ccccc2SSc2ccccc2Nc2nc(N)nc(-c3cccc(Cl)c3)n2)nc(-c2cccc(Cl)c2)n1`, for which the growth in the assay with HCT-15 colon was 69.8%; in the assay on HT29 colon, 104%; in the assay with SNB-19 CNS, 96.1%; in the assay with U251 CNS, 78.5%; with PC-3 prostate, 83.9%; in the assay with SK-MEL-5 melanoma it was 95.5%. Also, the growth in the assay with UACC-62 melanoma was 86.2%; with LOX IMVI melanoma, 61.7%; in the assay on SK-MEL-28 melanoma it was 102%; in the assay on SK-MEL-2 melanoma, 105%; in the assay on EKVX NSCLC, 90.5%; in the assay with SN12C renal it was 62.1%. Moreover, the growth with UO-31 renal was 83.9%; in the assay with TK-10 renal it was 154%; in the assay with ACHN renal it was 88.8%; with CAKI-1 renal, 75.5%; in the assay with CCRF-CEM leukemia, 68.1%; with MOLT-4 leukemia, 80.4%.
Turning to `Cc1ccccc1NC(=O)N/C(N)=N/c1nc2ccccc2s1`, the growth in the assay with HCT-15 colon is 20.2%; with HT29 colon, 5% (active); in the assay on SNB-19 CNS it was 31.8%; in the assay with U251 CNS, 20.3%; in the assay with PC-3 prostate, 36.3%; in the assay on SK-MEL-5 melanoma, -53.3% (active). The growth is 38.8% in the assay on UACC-62 melanoma; 21.7% in the assay with LOX IMVI melanoma; 54.6% with SK-MEL-28 melanoma; 37.6% in the assay on SK-MEL-2 melanoma; 39.6% in the assay on EKVX NSCLC; 40% with SN12C renal. Besides, the growth is 54.6% in the assay on UO-31 renal; 67% in the assay on TK-10 renal; 38.8% in the assay with CAKI-1 renal; 14.2% with CCRF-CEM leukemia; 14.9% in the assay on MOLT-4 leukemia.
As for `Nc1nc(Nc2ccccc2SSc2ccccc2Nc2nc(N)nc(C(Cl)(Cl)Cl)n2)nc(C(Cl)(Cl)Cl)n1`, the growth with HCT-15 colon is 41%; in the assay with HT29 colon, 97.4%; with SNB-19 CNS, 70.2%; in the assay on U251 CNS it was 32.1%; with PC-3 prostate, 44.3%; with SK-MEL-5 melanoma, 50.9%. Further, the growth in the assay with UACC-62 melanoma was 70%; in the assay on LOX IMVI melanoma, -24.3% (active); in the assay on SK-MEL-28 melanoma it was 89.2%; in the assay on SK-MEL-2 melanoma it was 72.3%; with EKVX NSCLC, 67.5%; in the assay on SN12C renal, 19.3%. Further, the growth with UO-31 renal was -38.5% (active); in the assay with TK-10 renal, 116%; in the assay on ACHN renal it was -25.3% (active); with CAKI-1 renal it was 52.2%; in the assay on CCRF-CEM leukemia, 45.5%; with MOLT-4 leukemia, 46.7%.
On to `Cc1cc(Cl)ccc1Nc1nc(C(F)(F)F)ccc1C(=O)N/N=C/c1ccc(Cl)cc1`, for which the growth with HCT-15 colon is 5.02% (active); in the assay on HT29 colon, 3.44% (active); with SNB-75 CNS, -21.9% (active); in the assay on SNB-19 CNS it was 14.6%; in the assay with PC-3 prostate it was -2.59% (active); with UACC-62 melanoma, -0.152% (active). The growth with LOX IMVI melanoma is 0.0613% (active); with SK-MEL-28 melanoma, 20.9%; with SK-MEL-2 melanoma, -20.6% (active); in the assay on EKVX NSCLC, 3.77% (active); in the assay on SN12C renal, 4.31% (active); in the assay with UO-31 renal, -43.3% (active). The growth was 9.18% (active) in the assay on TK-10 renal; -1.46% (active) in the assay with ACHN renal; -23.1% (active) with CAKI-1 renal; -21.1% (active) in the assay with A498 renal; -18.8% (active) with CCRF-CEM leukemia; -20.1% (active) in the assay on MOLT-4 leukemia.
Regarding `COc1cccc(/C=C2\Cc3ccccc3C2=O)c1`, the growth with HCT-15 colon was 100%; in the assay on HT29 colon it was 100%; with SNB-75 CNS, 104%; in the assay on SNB-19 CNS, 94.2%; in the assay on PC-3 prostate, 87.5%; with UACC-62 melanoma, 98.9%. The growth is 99.5% in the assay with LOX IMVI melanoma; 113% in the assay with SK-MEL-28 melanoma; 98.8% with SN12C renal; 90.7% in the assay on UO-31 renal; 104% in the assay with ACHN renal; 96.9% with CAKI-1 renal. The growth in the assay on MOLT-4 leukemia is 93.3%.
Turning to `Fc1ccc(-c2nn3c(-c4cc(C(F)(F)F)cc(C(F)(F)F)c4)nnc3s2)cc1`, the growth with HCT-15 colon is 89.7%; with HT29 colon, 40.2%; with SNB-19 CNS, 8.33% (active); in the assay with U251 CNS, 4.98% (active); in the assay with PC-3 prostate, 39.2%; in the assay with SK-MEL-5 melanoma, 56%. The growth with UACC-62 melanoma was 53.3%; in the assay on LOX IMVI melanoma, 63.9%; with SK-MEL-2 melanoma, -33.3% (active); in the assay on EKVX NSCLC, 71.1%; in the assay on UO-31 renal, 29.2%; with TK-10 renal it was -40% (active). Further, the growth was 11.6% with ACHN renal, 69.8% with CAKI-1 renal, 87% in the assay with CCRF-CEM leukemia and 93% in the assay with MOLT-4 leukemia.
Regarding `COc1ccc(-c2nc3sc4c(c3c(=O)[nH]2)CCCCCC4)cc1`, the growth with HCT-15 colon was 27.7%; with HT29 colon it was 14.3%; with SNB-75 CNS it was 49.4%; in the assay on SNB-19 CNS, 66%; with PC-3 prostate, 70.2%; in the assay with SK-MEL-5 melanoma, 53.1%. Further, the growth in the assay on UACC-62 melanoma is 24.6%; in the assay with SK-MEL-28 melanoma it was 62.1%; in the assay with SK-MEL-2 melanoma, 39.7%; in the assay with SN12C renal, 59.4%; in the assay with UO-31 renal, 62%; in the assay with TK-10 renal, 60.5%. Besides, the growth in the assay on ACHN renal was 65.6%; with CAKI-1 renal it was 47.2%; in the assay with A498 renal, 34.6%; with CCRF-CEM leukemia it was 30%; in the assay with MOLT-4 leukemia, 43.4%.
For `Oc1ccc(/C=N/Nc2nc3ccccc3s2)c(O)c1`, the growth in the assay with HCT-15 colon was 30.9%; with HT29 colon, 67.3%; in the assay with SNB-75 CNS it was 28.5%; in the assay on SNB-19 CNS it was 52.5%; in the assay on PC-3 prostate it was 32.5%; in the assay with SK-MEL-5 melanoma, 40.8%. In addition, the growth with LOX IMVI melanoma is 21.3%; in the assay on SK-MEL-28 melanoma, 50.7%; in the assay on SK-MEL-2 melanoma, 24%; in the assay with EKVX NSCLC, 43.2%; in the assay on SN12C renal, 49.9%; with UO-31 renal, 10.2%. Besides, the growth was 22.9% in the assay on TK-10 renal; 23.2% in the assay on ACHN renal; 12.3% with CAKI-1 renal; 77.9% with A498 renal; 27.1% in the assay with CCRF-CEM leukemia; 18.8% with MOLT-4 leukemia.
